Where “and” joins values, the source holds several entries; their conditions need not be identical. Equal values may be shown once. About 2,000 (36%) of roughly 5,500 compounds were called active. About 18% were inconclusive and are not listed. No stated cut-off is given here; in the data, active means normalized growth mostly below about 0.91 (no sharp cut-off); inconclusive means no clear call, values can overlap the other calls; inactive means mostly above about 0.92. Some of the results follow.
Test: chemical genetic growth profiling, strain panel (AID 1159580);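 further: tested at 20 µM; growth read once vehicle control cultures reached saturation at 30 °C; 1 = growth at the plate median or of vehicle wells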
Conditions: growth OD

Measured: normalized growth

CCN(CC)CCNC(=O)c1cc(S(C)(=O)=O)ccc1OC
inactive: S. cerevisiae deletion strains, locus YJR066W, strain TOR1, stronger effect = lower value 0.947 | S. cerevisiae deletion strains, locus YJR075W, strain HOC1, stronger effect = lower value 1.03 and 0.995 | S. cerevisiae deletion strains, locus YKL009W, strain mrt4, stronger effect = lower value 1.02 | S. cerevisiae deletion strains, locus YKL068W, stronger effect = lower value 1.01 | S. cerevisiae deletion strains, locus YKL085W, strain MDH1 (second series), stronger effect = lower value 1.02 | S. cerevisiae deletion strains, locus YKL085W, strain MDH1, stronger effect = lower value 1.02 | S. cerevisiae deletion strains, locus YKL160W, strain elf1, stronger effect = lower value 0.944 | S. cerevisiae deletion strains, locus YKL190W, strain CNB1, stronger effect = lower value 1.01 | S. cerevisiae deletion strains, locus YKR001C, strain vps1, stronger effect = lower value 1.01 | S. cerevisiae deletion strains, locus YKR026C, strain gcn3, stronger effect = lower value 0.979 | S. cerevisiae deletion strains, locus YKR091W, strain srl3, stronger effect = lower value 0.962 | S. cerevisiae deletion strains, locus YLL001W, strain dnm1, stronger effect = lower value 0.94 | S. cerevisiae deletion strains, locus YLL026W, stronger effect = lower value 0.975 | S. cerevisiae deletion strains, locus YLL041C, strain sdh2, stronger effect = lower value 0.972 | S. cerevisiae deletion strains, locus YLR027C, strain aat2, stronger effect = lower value 0.963 | S. cerevisiae deletion strains, locus YLR039C, strain RIC1, stronger effect = lower value 1.03 | S. cerevisiae deletion strains, locus YLR058C, strain SHM2, stronger effect = lower value 1.01 | S. cerevisiae deletion strains, locus YLR102C, strain apc9, stronger effect = lower value 1.01 | S. cerevisiae deletion strains, locus YLR113W, strain HOG1, stronger effect = lower value 0.984 | S. cerevisiae deletion strains, locus YLR221C, strain rsa3, stronger effect = lower value 0.948 | S. cerevisiae deletion strains, locus YLR258W, strain gsy2, stronger effect = lower value 0.981 | S. cerevisiae deletion strains, locus YLR262C, strain YPT6 (second series), stronger effect = lower value 0.976 | S. cerevisiae deletion strains, locus YLR262C, strain YPT6, stronger effect = lower value 1.06 | S. cerevisiae deletion strains, locus YLR268W, strain sec22, stronger effect = lower value 1.02 | S. cerevisiae deletion strains, locus YLR320W, strain mms22, stronger effect = lower value 0.941 | S. cerevisiae deletion strains, locus YLR330W, strain CHS5, stronger effect = lower value 1.01 | S. cerevisiae deletion strains, locus YLR342W, strain FKS1 (second series), stronger effect = lower value 1.02 | S. cerevisiae deletion strains, locus YLR342W, strain FKS1, stronger effect = lower value 0.963 | S. cerevisiae deletion strains, locus YLR357W, strain rsc2, stronger effect = lower value 0.927 | S. cerevisiae deletion strains, locus YLR370C, strain arc18, stronger effect = lower value 0.969 | S. cerevisiae deletion strains, locus YLR371W, strain rom2, stronger effect = lower value 1.01 | S. cerevisiae deletion strains, locus YLR384C, strain iki3, stronger effect = lower value 0.971 | S. cerevisiae deletion strains, locus YLR418C, strain cdc73, stronger effect = lower value 1.04 | S. cerevisiae deletion strains, locus YML016C, strain PPZ1, stronger effect = lower value 1.01 | S. cerevisiae deletion strains, locus YML032C, strain rad52, stronger effect = lower value 1.01 | S. cerevisiae deletion strains, locus YML120C, strain ndi1, stronger effect = lower value 0.944 | S. cerevisiae deletion strains, locus YML124C, strain tub3, stronger effect = lower value 1.01 | S. cerevisiae deletion strains, locus YMR058W, strain fet3, stronger effect = lower value 0.969 | S. cerevisiae deletion strains, locus YMR078C, strain ctf18, stronger effect = lower value 1.01 | S. cerevisiae deletion strains, locus YMR125W, strain sto1, stronger effect = lower value 0.963 | S. cerevisiae deletion strains, locus YMR129W, stronger effect = lower value 0.974 | S. cerevisiae deletion strains, locus YMR205C, strain PFK2, stronger effect = lower value 0.941 | S. cerevisiae deletion strains, locus YMR223W, strain ubp8, stronger effect = lower value 1.03 | S. cerevisiae deletion strains, locus YMR231W, strain pep5, stronger effect = lower value 0.973 | S. cerevisiae deletion strains, locus YMR263W, strain SAP30, stronger effect = lower value 1 | S. cerevisiae deletion strains, locus YMR307W, strain GAS1, stronger effect = lower value 1.06 and 0.987 | S. cerevisiae deletion strains, locus YNL067W, strain RPL9B, stronger effect = lower value 1 | S. cerevisiae deletion strains, locus YNL071W, strain lat1, stronger effect = lower value 0.975 | S. cerevisiae deletion strains, locus YNL128W, strain TEP1, stronger effect = lower value 1.02 | S. cerevisiae deletion strains, locus YNL153C, strain GIM3, stronger effect = lower value 1.02 | S. cerevisiae deletion strains, locus YNL175C, strain NOP13, stronger effect = lower value 1.01 | S. cerevisiae deletion strains, locus YNL183C, strain NPR1, stronger effect = lower value 0.921 | S. cerevisiae deletion strains, locus YNL197C, strain WHI3, stronger effect = lower value 1.03 | S. cerevisiae deletion strains, locus YNL209W, strain ssb2, stronger effect = lower value 0.972 | S. cerevisiae deletion strains, locus YNL224C, strain SQS1, stronger effect = lower value 1 | S. cerevisiae deletion strains, locus YNL233W, strain BNI4, stronger effect = lower value 1 | S. cerevisiae deletion strains, locus YNL248C, strain rpa49, stronger effect = lower value 0.971 | S. cerevisiae deletion strains, locus YNL250W, strain rad50, stronger effect = lower value 1.04 | S. cerevisiae deletion strains, locus YNL271C, strain bni1, stronger effect = lower value 1 | S. cerevisiae deletion strains, locus YNL298W, strain CLA4, stronger effect = lower value 1.01 | S. cerevisiae deletion strains, locus YNL307C, strain MCK1, stronger effect = lower value 1.02 | S. cerevisiae deletion strains, locus YNL322C, strain KRE1 (second series), stronger effect = lower value 0.956 | S. cerevisiae deletion strains, locus YNL322C, strain KRE1, stronger effect = lower value 0.961 | S. cerevisiae deletion strains, locus YNR049C, strain mso1, stronger effect = lower value 0.96 | S. cerevisiae deletion strains, locus YNR052C, strain pop2, stronger effect = lower value 1.01 | S. cerevisiae deletion strains, locus YOL006C, strain TOP1, stronger effect = lower value 1.01 | S. cerevisiae deletion strains, locus YOL012C, strain htz1 0.994 | S. cerevisiae deletion strains, locus YOL147C, strain pex11, stronger effect = lower value 1.01 | S. cerevisiae deletion strains, locus YOR001W, strain rrp6, stronger effect = lower value 0.968 | S. cerevisiae deletion strains, locus YOR061W, strain CKA2, stronger effect = lower value 1.01 | S. cerevisiae deletion strains, locus YOR069W, strain VPS5, stronger effect = lower value 1.01 | S. cerevisiae deletion strains, locus YOR070C, strain gyp1, stronger effect = lower value 0.98 | S. cerevisiae deletion strains, locus YOR080W, strain dia2, stronger effect = lower value 0.959 | S. cerevisiae deletion strains, locus YOR083W, strain WHI5 (second series), stronger effect = lower value 1 | S. cerevisiae deletion strains, locus YOR083W, strain WHI5, stronger effect = lower value 0.94 | S. cerevisiae deletion strains, locus YOR106W, strain vam3, stronger effect = lower value 0.939 | S. cerevisiae deletion strains, locus YOR136W, strain idh2, stronger effect = lower value 1.01 | S. cerevisiae deletion strains, locus YOR144C, strain elg1, stronger effect = lower value 1.01 | S. cerevisiae deletion strains, locus YOR184W, strain ser1, stronger effect = lower value 1.01 | S. cerevisiae deletion strains, locus YOR231W, strain MKK1, stronger effect = lower value 0.978 | S. cerevisiae deletion strains, locus YOR265W, strain rbl2, stronger effect = lower value 0.979 | S. cerevisiae deletion strains, locus YOR270C, strain vph1, stronger effect = lower value 0.933 | S. cerevisiae deletion strains, locus YOR290C, strain snf2, stronger effect = lower value 0.928 | S. cerevisiae deletion strains, locus YOR316C, strain cot1, stronger effect = lower value 1.01 | S. cerevisiae deletion strains, locus YPL051W, strain arl3, stronger effect = lower value 1 | S. cerevisiae deletion strains, locus YPL055C, strain LGE1, stronger effect = lower value 0.983 and 0.98 | S. cerevisiae deletion strains, locus YPL078C, strain atp4, stronger effect = lower value 0.962 | S. cerevisiae deletion strains, locus YPL106C, strain sse1, stronger effect = lower value 0.931 | S. cerevisiae deletion strains, locus YPL240C, strain hsp82, stronger effect = lower value 0.988 | S. cerevisiae deletion strains, locus YPL256C, strain CLN2, stronger effect = lower value 0.981 | S. cerevisiae deletion strains, locus YPR119W, strain clb2, stronger effect = lower value 1 | S. cerevisiae deletion strains, locus YPR141C, strain kar3, stronger effect = lower value 1.01 | S. cerevisiae deletion strains, locus YPR163C, strain tif3, stronger effect = lower value 1.01 | S. cerevisiae deletion strains, locus YPR167C, strain met16, stronger effect = lower value 1.01 | S. cerevisiae deletion strains, strain wtn01, stronger effect = lower value 1.01 | S. cerevisiae strains, strain wild type, stronger effect = lower value 1.01
